In PubChem BioAssay (Tox21):
“And” between values parts separate entries of the source, which are not always exact repeats. Identical values can stand only once. Records with an inconclusive call do not appear. Entries that show only a call come without a potency. The source holds several records for some structures; these can differ, active in one and inactive in another. The source made the active and inactive calls. Unless noted, the call rests on the fitted dose curve; in most records, active means well fitted curve in the direction sought with a large enough effect in the repeat runs; inconclusive means weak or mixed curves; inactive means no such curve, though single readings can be large; an effect the other way counts as inactive or inconclusive.

What was measured:
[1] = qHTS assay for small molecules that induce genotoxicity in human embryonic kidney cells expressing luciferase-tagged ATAD5 (AID 651632); further: nearly all actives have a fitted effect of over 15% in size
Procedure, shortened: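 Cells were seeded at 2,000 per well, dosed with compound, and incubated 16 hr at 37C in 5% CO2. Luciferase activity was then quantified after a 30 min room-temperature incubation with Amplite.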

[2] = qHTS assay for small molecule agonists of the p53 signaling pathway - cell viability (AID 651633; calls by dose curve; further: nearly all actives have a fitted effect of over 30% in size; further: potency means the concentration at half of the fitted maximal effect)
Procedure, shortened: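 p53RE-bla cells, seeded at 4,000 per well and rested 5 h at 37 C/5% CO2, received compounds in DMSO for 16 h at 37 C. CellTiter-Glo was then added, and luminescence was read after 30 min at room temperature to gauge cytotoxicity.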

[3] = qHTS assay for small molecules that induce genotoxicity in human embryonic kidney cells expressing luciferase-tagged ATAD5 - cell viability (AID 651634; calls by dose curve; further: nearly all actives have a fitted effect of over 25% in size; further: potency means the concentration at half of the fitted maximal effect)
Procedure, shortened: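 Cells (HEK293T, luciferase-tagged ATAD5) are seeded at 2,000 per well, dosed with compound or DMSO vehicle, and incubated 15.5 hr at 37C and 5% CO2. CellTiter-Fluor is added for 30 min before fluorescence is measured.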

[4] = qHTS assay to test for compound auto fluorescence at 590 nm (red) in HepG2 cells (AID 720674)
Procedure, shortened: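 Compound auto-fluorescence is scored relative to Rose Bengal sodium, measured at 540/590 nm in live HepG2 cultures after 1 hr compound contact (37 C, 5% CO2).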

[5] = qHTS assay to test for compound auto fluorescence at 535 nm (green) in HepG2 cells (AID 720675)
[6] = qHTS assay to test for compound auto fluorescence at 460 nm (blue) in HEK293 cells (AID 720678)
Procedure, shortened: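 Blue read-out at excitation 405 nm and emission 460 nm follows overnight compound exposure of HEK293 cells at 37C in 5% CO2. Activity is given as auto fluorescence equivalency to triamterene.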

[7] = qHTS assay to test for compound auto fluorescence at 590 nm (red) in HEK293 cells (AID 720679)
Procedure, shortened: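 Red channel, Ex/Em 540/590nm; signal expressed as equivalency to Rose Bengal sodium. HEK293, 2,000 cells/well, 10% dialyzed FBS; 23 nL compound pinned after 4-5 hr attachment; overnight 37C/5% CO2 before reading.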

[8] = qHTS assay for small molecule disruptors of the mitochondrial membrane potential - cell viability (AID 720634; calls by dose curve; further: nearly all actives have a fitted effect of over 20% in size; further: potency means the concentration at half of the fitted maximal effect)
Procedure, shortened: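 Cytotoxicity was measured by ATP quantitation in HepG2 wells that had first been treated with compound for 1 hr and stained with m-MPI dye; CellTiter-Glo incubation was 30 min at room temperature.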

[9] = qHTS assay for small molecule disruptors of the mitochondrial membrane potential (AID 720635); further: potency means the concentration at half of the fitted maximal effect
Procedure, shortened: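 HepG2 cells (2,000/well) attached overnight at 37C, then took compound for 1 hr at 37C, 5% CO2. Mito-MPS dye was added for 30 min; fluorescence was read at 490/535 nm (monomers) and 540/590 nm (aggregates).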

Structure (SMILES)	Potency [1]	Potency [2]	Potency [3]	outcome [4]	Potency [5]	Potency [6]	outcome [7]	Potency [8]	Potency [9]	fluorescence, relative to Rose Bengal [4]	fluorescence, % of fluorescein control [5]	fluorescence, % of triamterene [6]	fluorescence, % of fluorescent control [7]
COC(=O)c1cc(Oc2ccc(Cl)cc2Cl)ccc1[N+](=O)[O-]	inactive	inactive	inactive	inactive	inactive	inactive	inactive	–	–	–	–	–	–
Cc1ccc(C)c2ccccc12	inactive	inactive	–	inactive	inactive	inactive	inactive	inactive	inactive	–	–	–	–
O=S1OCC2C(CO1)C1(Cl)C(Cl)=C(Cl)C2(Cl)C1(Cl)Cl (stereo unspecified)	inactive	68.7 µM (active) and 54.4 µM (active)	inactive	inactive	inactive	inactive	inactive	–	–	–	–	–	–
CCC(C)Nc1c([N+](=O)[O-])cc(C(C)(C)C)cc1[N+](=O)[O-] (stereo unspecified)	inactive	inactive	inactive	–	inactive	inactive	inactive	–	–	–	–	–	–
CCNS(=O)(=O)C(F)(F)C(F)(F)C(F)(F)C(F)(F)C(F)(F)C(F)(F)C(F)(F)C(F)(F)F	inactive	inactive	–	inactive	inactive	inactive	inactive	5.22 µM (active)	1.85 µM (active)	–	–	–	–
CC(C)N(C(=O)SC/C(Cl)=C/Cl)C(C)C	inactive	21.8 µM (active)	–	inactive	inactive	inactive	inactive	54.8 µM (active)	48.9 µM (active)	–	–	–	–
CCCCN(CCCC)C(=S)S	inactive	inactive	inactive	inactive	inactive	inactive	inactive	inactive	–	–	–	–	–
O=S(=O)(NS(=O)(=O)C(F)(F)F)C(F)(F)F	inactive	inactive	inactive	–	inactive	inactive	inactive	inactive	–	–	–	–	–
O=C(NC(=O)c1c(F)cccc1F)Nc1ccc(Oc2ccc(C(F)(F)F)cc2Cl)cc1F	inactive	inactive	inactive	inactive	inactive	inactive	inactive	–	–	–	–	–	–
c1ccc2nc(N3CCNCC3)ccc2c1	inactive	inactive	inactive	inactive	inactive	inactive	inactive	inactive	–	–	–	–	–
CCC[CH2][Sn]([CH2]CCC)([CH2]CCC)[CH2]CCC	inactive	43.3 µM (active)	19.3 µM (active)	inactive	inactive	inactive	inactive	–	4.86 µM (active)	–	–	–	–
COP(=S)(OC)Oc1ccc([N+](=O)[O-])c(C)c1	inactive	inactive	inactive	inactive	inactive	inactive	inactive	–	68.6 µM (active)	–	–	–	–
CC(C)[C@@H](Nc1ccc(C(F)(F)F)cc1Cl)C(=O)OC(C#N)c1cccc(Oc2ccccc2)c1 (stereo partly specified)	inactive	inactive	inactive	inactive	inactive	inactive	inactive	–	26.3 µM (active)	–	–	–	–
[O-][Cl+3]([O-])([O-])O	inactive	inactive	inactive	inactive	inactive	inactive	inactive	inactive	–	–	–	–	–
COP(=O)(OC)Oc1ccc([N+](=O)[O-])cc1	inactive	inactive	–	inactive	inactive	inactive	inactive	inactive	inactive	–	–	–	–
O=S1(=O)OCC2C(CO1)C1(Cl)C(Cl)=C(Cl)C2(Cl)C1(Cl)Cl (stereo unspecified)	inactive	inactive	inactive	inactive	inactive	inactive	inactive	–	13.7 µM (active)	–	–	–	–
CCOC(=O)Cc1ccccc1	inactive	inactive	inactive	–	inactive	inactive	inactive	inactive	–	–	–	–	–
CNC(=O)/C=C(\C)OP(=O)(OC)OC	inactive	inactive	inactive	inactive	inactive	inactive	inactive	–	–	–	–	–	–
CCCCCCCc1ccc(O)cc1	inactive	inactive	inactive	inactive	inactive	inactive	inactive	–	7.7 µM (active)	–	–	–	–
[O]=[Cr](=[O])([OH])[O][Cr](=[O])(=[O])[OH]	inactive	19.5 µM (active) [middle of 4 runs]	–	inactive	inactive	inactive	inactive	inactive and 27.6 µM (active) and 30.6 µM (active)	inactive and 13.8 µM (active) and 27.3 µM (active)	–	–	–	–
CCC1(CC)C(=O)N=C(O)NC1=O	inactive	inactive	inactive	inactive	inactive	inactive	inactive	inactive	–	–	–	–	–
CCCCC(CC)COC(=O)c1ccccc1C(=O)OCC(CC)CCCC (stereo unspecified)	inactive	inactive	inactive	inactive	inactive	inactive	inactive	inactive	–	–	–	–	–
COc1c2c(cc3c1OCO3)CCN(C)C2	inactive	inactive	inactive	–	–	–	–	inactive	–	0.142% [at 18.6 µM] (inactive)	-0.0459% [at 18.6 µM] (inactive)	0.0083% [at 18.6 µM] (inactive)	-0.0835% [at 18.6 µM] (inactive)
